Calls of active or inactive are those of the source. Unless noted, how the calls were made is not given here.

The values below come from PubChem BioAssay.
Further: test concentration not given here.

One experiment is described as follows: P. aeruginosa biofilm formation inhibitors, primary screen, strain PAO1, LB-PBS medium, absorbance 600 nm (AID 1176). The conditions noted are these: P. aeruginosa PAO1 growth/biofilm, A600, 12 h; higher = more signal.
Regarding `[N-]=[N+]=NCc1ccccc1[C@H]1OC(c2ccc(OCCCO)cc2)=N[C@@]1(Cc1ccccc1N=[N+]=[N-])C(=O)O`, the z-score is 0.535 (inactive).
Still for that read-out and setting: to `CC(C)c1ccc(NN2C(C(O)C3CCCCC3)C=CC3C(=O)N(c4ccccc4)C(=O)C32)cc1` (centres undefined) belongs 1.52 (inactive).
On the same count and under the same terms, with `CC(CO)N1C(=O)[C@@H]2[C@H]3C(=O)OCC=C[C@H]3OC23C=CCN(c2ccc4ccccc4c2)C(=O)[C@@H]13` (some centres undefined) the figure was -0.0432 (inactive).
With `O=C1O[C@H](c2ccccc2)[C@H](c2ccccc2)N2[C@H]1[C@@H](C(=O)O)[C@]1(C(=O)Nc3ccccc31)[C@H]2c1ccc(OCCO)cc1`, the z-score was 0.0485 (inactive).
On the same count and under the same terms, to `C=CCNC(=O)[C@@H]1[C@H]2C(=O)O[C@H](c3ccccc3)[C@H](c3ccccc3)N2[C@H](c2ccc(OCCO)cc2)[C@@]12C(=O)N(C(=O)OCCOC)c1ccccc12` belongs 2.69 (inactive); to `C[C@]1(C(=O)NC2CC2)c2ccccc2C(=O)N(Cc2cc(F)cc(C(F)(F)F)c2)[C@H]1c1ccc(CO)cc1`, -0.646 (inactive); to `C=CCNC(=O)[C@@H]1[C@H]2C(=O)O[C@H](c3ccccc3)[C@H](c3ccccc3)N2[C@H](c2ccc(O)cc2)[C@@]12C(=O)Nc1ccc(C#CC3=CCCCC3)cc12`, 1.66 (inactive).
Consider `Cc1cccc([C@H]2C[C@H]3C(Br)=C[C@@]2(CO)C(=O)[C@]32CO2)c1`, for which the z-score is 0.343 (inactive).
For `COc1ccc(CCNC(=O)[C@@]2(c3ccc([N+](=O)[O-])cc3)CC(=O)N(C3CCCCC3)[C@@H]2c2ccc(CO)cc2I)cc1`, the z-score is 0.14 (inactive).
The same measure, in the same setting: with `C=CC[C@]12N=C(c3ccc(OCCCO)cc3)O[C@H]1c1ccccc1N(CCC)C2=O` the figure was 1.24 (inactive); with `[N-]=[N+]=Nc1ccccc1C[C@@]1(C(=O)NCc2ccccc2)N=C(c2ccc(OCCCO)cc2)O[C@@H]1c1ccccc1`, 2.51 (inactive).
Same read-out and setting: with `O=C1O[C@@H](c2ccccc2)[C@@H](c2ccccc2)N2[C@@H](c3ccccc3OCCO)[C@]3(C(=O)Nc4ccc(C#CC5(O)CCCCCC5)cc43)[C@@H](C(=O)N3CCCCCCC3)[C@H]12` the figure was 1.33 (inactive).
Take `C=CC[C@H](O)c1ccc(O)c2ccccc12`: the z-score was 0.614 (inactive).
In the case of `C=C1C(=O)C=C2CN(C(=O)c3ccccc3)[C@@](Cc3ccc(F)cc3)(C(=O)OC)[C@@H]12`, the z-score was 0.439 (inactive).
Same read-out and setting: to `COc1ccc(C(=O)Nc2cccc(CN3C(=O)[C@]4(O[C@H](CC(=O)N(CCO)Cc5ccccc5)[C@@H]([Si](C)(C)c5ccc(OC)cc5)[C@@H]4C)c4ccccc43)c2)cc1` belongs 0.769 (inactive); to `COC(=O)C1=CC(CCCO)=CC(c2ccc(CN3CCCC3)cc2)N(C)C=C1C(=O)OC` (centres undefined), 0.543 (inactive); to `[N-]=[N+]=NCc1ccccc1C[C@@]1(C(=O)NCCN2CCOCC2)N=C(c2ccc(OCCCO)cc2)O[C@@H]1c1ccccc1`, -0.0025 (inactive).
For `COC(=O)C(CC#Cc1ccc2c(c1)[C@]1(C(=O)N2)[C@H](C(=O)N2CCCCCCC2)[C@H]2C(=O)O[C@H](c3ccccc3)[C@H](c3ccccc3)N2[C@@H]1c1ccc(OCCO)cc1)C(=O)OC`, the z-score is 2.05 (inactive).
Consider `CN(C)C(=O)[C@]1(CCS(=O)(=O)c2ccccc2)N=C(c2ccc(OCCCO)cc2)O[C@@H]1c1ccccc1CN=[N+]=[N-]`, for which the z-score is 0.743 (inactive).
Regarding `CC1CC/C=C\[C@H]2OC34C=CCN(CCN5CCOCC5)C(=O)[C@H]3N(C(CO)C(C)C)C(=O)[C@@H]4C2C(=O)O1` (some centres undefined), the z-score was -0.869 (inactive).
Still for that read-out and setting: with `COc1ccc([Si](C)(C)[C@H]2[C@H](CC(=O)N(CCO)Cc3ccccc3)O[C@@]3(C(=O)N(c4ccccc4)c4ccccc43)[C@@H]2C)cc1` the figure was 0.838 (inactive).
Consider `C=CCNC(=O)[C@H]1[C@@H]2C(=O)O[C@@H](c3ccccc3)[C@@H](c3ccccc3)N2[C@@H](c2ccc(O)cc2)[C@]12C(=O)Nc1ccc(C#CCC(C(=O)OC)C(=O)OC)cc12`, for which the z-score was 0.293 (inactive).
In the case of `CC[C@@H]1C=C(C(=O)O)[C@H](c2cccc(Cl)c2)N1S(=O)(=O)c1ccc(C)cc1`, the z-score was -0.184 (inactive).
The same measure, in the same setting: to `C=CCOC(=O)[C@H]1[C@@H]2C(=O)O[C@@H](c3ccccc3)[C@@H](c3ccccc3)N2[C@@H](c2ccc(OCCOC(=O)[C@H]3C[C@H]4C(=O)NCC(=O)N4[C@H]3c3ccc(O)cc3)cc2)[C@]12C(=O)Nc1ccccc12` belongs 0.916 (inactive).
On the same count and under the same terms, to `OCCCc1cc[n+](Cc2cc3c(cc2Br)OCO3)cc1` belongs -0.653 (inactive); to `COc1ccc([Si](C)(C)[C@@H]2[C@@H](CC(=O)N(CCO)Cc3ccccc3)O[C@]3(C(=O)N(Cc4cccc(I)c4)c4ccccc43)[C@H]2C)cc1`, 1.51 (inactive).

A further experiment in a line: S. cerevisiae RM11-1a growth modifiers, primary screen, strain RM11-1a, OD600, basal, 24 h (AID 1177).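 Further: cultures grown under basal conditions with no added stressor.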 The conditions noted are these: OD600, 24 h, higher = more signal, called active from +8 up or from −8 down.
Take `COc1ccc(C(=O)Nc2ccc(CN3C(=O)[C@]4(O[C@H](CC(=O)N(CCO)Cc5ccccc5)[C@@H]([Si](C)(C)c5ccc(OC)cc5)[C@@H]4C)c4ccccc43)cc2)cc1`: the z-score was 2.51 (inactive).
On the same count and under the same terms, with `Cc1ccc(S[C@]2(C(=O)NC(C)C)CC(=O)N(Cc3ccccc3)[C@@H]2c2ccc(CO)cc2I)cc1` the figure was -0.101 (inactive).
Still for that read-out and setting: to `C=C(CCCC)C(=O)CC[C@@H](OC(C)=O)c1ccc(OCCO)cc1` belongs 0.662 (inactive); to `COC(=O)[C@@]1(Cc2ccc(F)cc2)[C@H]2c3cc(C(=O)N4CCCC4)n(CCc4c[nH]c5cc(F)ccc45)c3C[C@H]2CN1C(=O)c1ccccc1`, 0.335 (inactive).
Still for that read-out and setting: to `C=CCN1C(=O)[C@]2(O[C@H](CCO)[C@@H]([Si](C)(C)c3ccc(OC)cc3)[C@@H]2C)c2cc(N3C(=O)c4ccccc4Oc4ccccc43)ccc21` belongs 4.06 (inactive); to `COC(=O)C(CC#Cc1ccc2c(c1)[C@]1(C(=O)N2)[C@H](c2ccc(OCCO)cc2)N2[C@H](c3ccccc3)[C@H](c3ccccc3)OC(=O)[C@H]2[C@@H]1C(N)=O)C(=O)OC`, 2.32 (inactive).
For `CC(C)N1C(=O)[C@@]2(Cc3ccccc31)c1ccccc1C(=O)N(Cc1ccccc1C(F)(F)F)[C@H]2c1ccc(CO)cc1`, the z-score is -0.107 (inactive).
The same measure, in the same setting: with `C=C(C(=O)CC[C@@H](OC(=O)c1ccccc1-c1ccccc1C(=O)O)c1ccc(OCCO)cc1)C(C)C` the figure was -0.718 (inactive); with `COc1ccc(CCNC(=O)[C@@]2(C)c3ccccc3C(=O)N(Cc3ccc(OC(F)(F)F)cc3)[C@H]2c2ccc(CO)cc2)cc1`, 0.362 (inactive).
Same read-out and setting: with `[N-]=[N+]=NCc1ccccc1[C@H]1OC(c2ccc(OCCCO)cc2)=N[C@@]1(Cc1ccccc1N=[N+]=[N-])C(=O)O` the figure was -0.123 (inactive).
Still for that read-out and setting: with `CC(C)c1ccc(NN2C(C(O)C3CCCCC3)C=CC3C(=O)N(c4ccccc4)C(=O)C32)cc1` (centres undefined) the figure was 0.409 (inactive); with `CC(CO)N1C(=O)[C@@H]2[C@H]3C(=O)OCC=C[C@H]3OC23C=CCN(c2ccc4ccccc4c2)C(=O)[C@@H]13` (some centres undefined), -0.405 (inactive).
As to `O=C1O[C@H](c2ccccc2)[C@H](c2ccccc2)N2[C@H]1[C@@H](C(=O)O)[C@]1(C(=O)Nc3ccccc31)[C@H]2c1ccc(OCCO)cc1`, the z-score is -0.785 (inactive).
The same measure, in the same setting: with `C=CCNC(=O)[C@@H]1[C@H]2C(=O)O[C@H](c3ccccc3)[C@H](c3ccccc3)N2[C@H](c2ccc(OCCO)cc2)[C@@]12C(=O)N(C(=O)OCCOC)c1ccccc12` the figure was 3.16 (inactive).
Same read-out and setting: to `C[C@]1(C(=O)NC2CC2)c2ccccc2C(=O)N(Cc2cc(F)cc(C(F)(F)F)c2)[C@H]1c1ccc(CO)cc1` belongs 1.34 (inactive); to `C=CCNC(=O)[C@@H]1[C@H]2C(=O)O[C@H](c3ccccc3)[C@H](c3ccccc3)N2[C@H](c2ccc(O)cc2)[C@@]12C(=O)Nc1ccc(C#CC3=CCCCC3)cc12`, 1.28 (inactive).
On the same count and under the same terms, to `Cc1cccc([C@H]2C[C@H]3C(Br)=C[C@@]2(CO)C(=O)[C@]32CO2)c1` belongs -0.169 (inactive); to `COc1ccc(CCNC(=O)[C@@]2(c3ccc([N+](=O)[O-])cc3)CC(=O)N(C3CCCCC3)[C@@H]2c2ccc(CO)cc2I)cc1`, 1.86 (inactive).
For `C=CC[C@]12N=C(c3ccc(OCCCO)cc3)O[C@H]1c1ccccc1N(CCC)C2=O`, the z-score is 0.208 (inactive).
For the compound `[N-]=[N+]=Nc1ccccc1C[C@@]1(C(=O)NCc2ccccc2)N=C(c2ccc(OCCCO)cc2)O[C@@H]1c1ccccc1`, the z-score is 1.17 (inactive).
Still for that read-out and setting: with `O=C1O[C@@H](c2ccccc2)[C@@H](c2ccccc2)N2[C@@H](c3ccccc3OCCO)[C@]3(C(=O)Nc4ccc(C#CC5(O)CCCCCC5)cc43)[C@@H](C(=O)N3CCCCCCC3)[C@H]12` the figure was 0.312 (inactive).
On the same count and under the same terms, with `C=CC[C@H](O)c1ccc(O)c2ccccc12` the figure was 0.891 (inactive); with `C=C1C(=O)C=C2CN(C(=O)c3ccccc3)[C@@](Cc3ccc(F)cc3)(C(=O)OC)[C@@H]12`, -2.19 (inactive).
The same measure, in the same setting: with `COc1ccc(C(=O)Nc2cccc(CN3C(=O)[C@]4(O[C@H](CC(=O)N(CCO)Cc5ccccc5)[C@@H]([Si](C)(C)c5ccc(OC)cc5)[C@@H]4C)c4ccccc43)c2)cc1` the figure was 3.54 (inactive); with `COC(=O)C1=CC(CCCO)=CC(c2ccc(CN3CCCC3)cc2)N(C)C=C1C(=O)OC` (centres undefined), 0.326 (inactive); with `[N-]=[N+]=NCc1ccccc1C[C@@]1(C(=O)NCCN2CCOCC2)N=C(c2ccc(OCCCO)cc2)O[C@@H]1c1ccccc1`, -0.411 (inactive).
Regarding `COC(=O)C(CC#Cc1ccc2c(c1)[C@]1(C(=O)N2)[C@H](C(=O)N2CCCCCCC2)[C@H]2C(=O)O[C@H](c3ccccc3)[C@H](c3ccccc3)N2[C@@H]1c1ccc(OCCO)cc1)C(=O)OC`, the z-score was 0.415 (inactive).
On the same count and under the same terms, with `CN(C)C(=O)[C@]1(CCS(=O)(=O)c2ccccc2)N=C(c2ccc(OCCCO)cc2)O[C@@H]1c1ccccc1CN=[N+]=[N-]` the figure was 0.3 (inactive).
